A selection: hits, their analogues and other compounds. The true share with any hit is near 4.1%.
DAX1 inh-1: NR0B1 (DAX1) inhibition; P51843; HEK293 Gal4-DAX1 luciferase reporter, luminescence; inhibition, % at 6.75 µM; hit rate 0.99% among 340,000; AID 504766;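 active means inhibition above the mean over all tested compounds plus 3 SD, cut at about 4.2% in these data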;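 further: 0% = DAX1-transfected cells with DMSO and 100% = empty-vector control cells with DMSO; inhibition shows as a rise in luminescence from relieved DAX1 repression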
Target sequence (P51843 207-470 limits assumed): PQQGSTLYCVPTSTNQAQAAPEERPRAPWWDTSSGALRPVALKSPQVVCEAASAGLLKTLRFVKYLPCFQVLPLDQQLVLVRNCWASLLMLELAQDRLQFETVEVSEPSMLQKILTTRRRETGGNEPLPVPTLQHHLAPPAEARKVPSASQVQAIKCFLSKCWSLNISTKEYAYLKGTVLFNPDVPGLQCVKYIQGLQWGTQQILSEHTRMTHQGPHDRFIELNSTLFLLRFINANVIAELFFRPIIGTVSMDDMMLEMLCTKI
ssDAF12 agonist: S. stercoralis DAF-12 activation, primary screen | hit rate 1% among 370,000 | activation, % at 6.8 µM | HEK293 ssDAF-12/GRIP1 lit1-tk-luc reporter, luminescence; % of 3 µM dafachronic acid response;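 active means activation above the mean over all tested compounds plus 3 SD, cut at about 0.9% in these data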;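 further: 0% = DMSO-only wells and 100% = 3 µM delta7-dafachronic acid wells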
hcDAF12 agonist: activates DAF-12 receptor from parasite H. contortus. HEK293 hcDAF-12 lit1-tk-luc reporter, luminescence; 0% DMSO, 100% Δ7-dafachronic acid. activation, % at 6.8 µM. hit rate 1.4% among 370,000. AID 652067;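 active means activation above the mean of all tested compounds plus 3 SD, cut at about 5.5% in these data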;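 further: 100% = response to 3 µM Δ7-dafachronic acid high control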
DAX1 inh-2: inhibitors of DAX1 repression of SF-1 activated StAR promoter. hit rate 1.1% among 370,000. inhibition, % at 6.8 µM. AID 652010. HEK293T StAR-luciferase reporter, SF-1/DAX-1 repression relief;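 active means inhibition above the mean over all tested compounds plus 3 SD, cut at about 3.6% in these data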;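 further: 0% = DAX-1 cells with DMSO and 100% = cells lacking DAX-1 with DMSO; higher inhibition means more luminescence from relief of DAX-1 repression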
hgDAF-12 ag: hgDAF-12 agonism, primary luciferase screen | activation, % at 6.8 µM | AID 687014 | HEK293 GAL4-hgDAF12 UAS-luciferase reporter, agonist luminescence; normalized to butyrate control | hit rate 1.8% among 370,000;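 active means activation above a cutoff set at the mean of all screened compounds plus 3 SD, cut at about 10% in these data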;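 further: 0% = DMSO wells and 100% = sodium butyrate wells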
Active calls of the source: *; / = no result shown.

SMILES | DAX1 inh-1 | ssDAF12 agonist | hcDAF12 agonist | DAX1 inh-2 | hgDAF-12 ag
COC(=O)[C@]12C[C@H](CC(=O)NCc3ccccc3)C(=O)N(Cc3ccc(Cl)cc3Cl)C1=C[C@H](C(C)C)O[C@@H]2C1CC1 | / | -1.4 | -3.0 | 0.0 | 5.2
Cc1cc(C(=O)Nc2ccc(Br)cc2)cs1 | 1.0 | -0.2 | 5.6* | 3.9* | 9.0
O=C1C(=O)N(Cc2ccc(-c3ccccc3)cc2)c2ccc(OC(F)(F)F)cc21 | / | -1.0 | -2.0 | / | -0.9
COc1cc(OC)c(OC)cc1/C=C1\Oc2cc(OCC(=O)N3Cc4ccccc4C[C@H]3C(=O)O)ccc2C1=O | 4.5* | / | / | / | /
Cc1c(CC(=O)Nc2ccc(Cl)cc2)sc2ccc(Cl)cc12 | 6.4* | -1.5 | 0.4 | 0.1 | 1.7
O=C(NC1CCCC1)N1CCC(c2nc3ccc(Cl)cc3[nH]2)CC1 | / | -1.0 | 4.1 | -0.6 | -2.4
O=C(NCCCc1ccccc1)[C@H](Cc1c[nH]c2ccccc12)NC1(C(=O)NCCc2c[nH]c3ccccc23)CCC1 | / | -0.5 | 2.6 | / | 0.6
Cc1cccc(/C=C/c2ccccc2)n1 | / | 0.4 | 4.6 | 2.1 | 10.8*
COC(=O)[C@]12C[C@H](CC(=O)NCc3cccc4ccccc34)C(=O)N(CCc3ccc(OC)c(OC)c3)C1=C[C@H](COCc1ccccc1)O[C@@H]2C | / | -1.8 | -0.7 | -1.1 | -0.8
Oc1ccc2ccccc2c1C=NN1CCN(Cc2ccc(Cl)cc2)CC1 | / | -1.3 | -1.4 | -0.7 | 0.6
CSCCC(NC(=O)c1cccc([N+](=O)[O-])c1)c1nc2ccccc2[nH]1 (stereo not given) | -1.3 | -0.8 | -0.3 | -0.6 | 0.4
COc1ccc(CNC(=O)COC(=O)c2ccccc2OCC(=O)Nc2ccc(SC(F)F)cc2)cc1 | 6.5* | -1.0 | 0.7 | 0.5 | 1.8
CCCC/C(O)=C1\C(=O)CC(C)(C)CC1=Nc1ccccc1OC | -1.0 | -1.8 | -2.8 | 0.5 | -2.6
Cc1cccc(C)c1NC(=O)C(C1CC1)n1c(=O)c(-c2ccco2)nc2ccccc21 (stereo not given) | / | -0.3 | -0.2 | 0.4 | 0.7
Nn1c(SCC(=O)Nc2nccs2)nnc1-c1cc(-c2ccccc2)n[nH]1 | / | -0.6 | 2.5 | 1.2 | 11.2*
CN(C)C(=O)C[C@H]1CC[C@H]2[C@H](COc3ccc(NC(=O)C4CC4)cc3C(=O)N2C)O1 | / | -1.2 | -2.6 | -0.6 | 0.5
CCN1CCN(C(=O)c2cc(COc3ccc(C(C)=O)cc3OC)on2)CC1 | 1.7 | 0.1 | 5.2 | 0.7 | 11.9*
O=C(/C=C/c1ccc(F)cc1)NC(=S)NNC(=O)[C@H]1C[C@@H]1c1ccccc1 | 0.3 | -0.4 | 0.4 | 3.6* | 5.5
Cc1ccc(C(=O)CC(=O)c2cc(Cl)ccc2O)cc1 | 2.1 | 1.1* | 2.9 | 3.1 | 9.2
COC(=O)C1CN(Cc2cn(Cc3ccc(Cl)cc3)nn2)CCS(=O)(=O)N1Cc1ccc(OC)cc1 (stereo not given) | / | -2.0 | -2.5 | -2.5 | -2.6
CC(=O)c1nc2ccccc2n1CCc1ccccc1 | 1.5 | 1.2* | -0.3 | 0.0 | 1.2
COc1ccc2c(c1)CCc1c(C(=O)N3CCCCCC3)noc1-2 | 3.0 | -0.6 | 3.2 | 3.8* | 7.7
COC(=O)C1=C(C)N(Cc2ccc(C(F)(F)F)cc2)C(=NCC2CC2)NC1c1ccccc1 (stereo not given) | / | -0.5 | 0.5 | -0.2 | 0.7
O=C(Nc1ccc(Cl)cc1)C1CCCN1S(=O)(=O)c1cccnc1 (stereo not given) | / | -0.3 | -1.2 | -0.6 | -0.8
Cc1n[nH]c(C)c1S(=O)(=O)NC(C)Cc1ccccn1 (stereo not given) | / | -1.1 | 1.6 | 0.0 | 3.4
SMILES | DAX1 inh-1 | ssDAF12 agonist | hcDAF12 agonist | DAX1 inh-2 | hgDAF-12 ag
Cc1nc2ccc(N=NC3=C(O)CCCC3=O)cc2s1 | 1.7 | -0.6 | 2.2 | 1.0 | 9.2
COC(=O)C1CN(Cc2ccc(C)cc2)CCS(=O)(=O)N1Cc1cn(Cc2ccc(C)cc2)nn1 (stereo not given) | / | -1.9 | -2.2 | -0.2 | -0.2
CC[C@H]1/C(=C/c2ccccc2)N2C(=O)C[C@H](c3ccccc3)N=C2N1C | / | -1.7 | 2.3 | / | -2.2
Cc1ccc(NC(=O)c2cc(=O)c3ccccc3o2)cc1S(=O)(=O)N1CCCCC1 | -0.5 | -1.7 | -1.4 | -0.8 | -2.0
COc1ccc(OCc2cc(C(=O)N(C)Cc3cnccn3)no2)c(Cl)c1 | 0.8 | -0.5 | 2.1 | 0.5 | 8.3
O=C(CCCN1C(=O)/C(=C\c2ccccc2)SC1=S)Nc1ccc(C(=O)O)cc1 | 1.3 | -1.3 | -0.4 | 0.4 | -0.7
O=C(Nc1cccnc1Oc1ccc(Cl)cc1)c1cccc2ccccc12 | 6.0* | -0.8 | 0.6 | 0.2 | -0.9
COc1cc(CNc2ccc(N3CCN(C(C)=O)CC3)cc2)ccc1OCc1ccc(F)cc1 | -0.3 | -1.5 | -0.8 | -1.1 | 11.2*
C[C@H](NC(=O)c1cc2cc(Cl)ccc2n1C)C(=O)N1CCC(C(=O)O)CC1 | 0.6 | -0.6 | -1.2 | 0.1 | -4.1
Cc1nn(-c2ccccc2)c(N)c1-c1ccccc1 | -0.6 | 1.0* | 5.4 | 1.3 | 8.9
CC(C)(C)c1ccc(OCC(=O)NCC(c2cccs2)N2CCOCC2)cc1 (stereo not given) | -2.5 | -0.9 | -0.6 | 4.3* | -2.0
CSc1ccc(Cc2ccc(Cl)cc2Cl)nn1 | 4.3* | -0.6 | 0.4 | 0.5 | 3.5
COc1ccc(C(=O)n2c(N)nc3ccccc32)cc1OC | 3.8 | 0.2 | 0.6 | 1.1 | 9.8
CCCCCCn1cc(CN2CC(N3CCN(C4CCN(C)CC4)CC3)CS2(=O)=O)nn1 (stereo not given) | / | -1.0 | -0.7 | 4.4* | -3.7
Cn1c(=O)c(C(=O)CN2CCCc3ccccc32)c(N)n(Cc2ccccc2)c1=O | -0.3 | 0.4 | 3.1 | 0.2 | 0.1
CS(=O)(=O)Nc1ccc(C(=O)Nc2ccc3ccccc3c2)cc1 | 1.9 | 1.3* | 3.9 | 1.8 | 11.3*
COc1ccc(-c2nc3c([nH]2)c(=O)n(C)c(=O)n3C)c(OC)c1 | 0.5 | 1.1* | 2.9 | 0.3 | 2.6
CCCCNC(=O)c1ccc(CS(=O)(=O)c2cccc(C(F)(F)F)c2)o1 | 1.7 | -1.6 | -0.1 | -1.1 | -1.2
COC(=O)c1ccccc1NC(=O)COC(=O)C1CCCCC1 | 4.4* | 0.6 | -1.4 | 0.0 | -3.0
O=C(CC1CCCC1)NNC(=O)c1ccccc1O | 4.1 | 1.3* | -0.1 | 0.1 | 5.1
Cc1cccc2c1cnn2C(=O)Nc1ccccc1Cl | 0.8 | -0.1 | 5.8* | 0.4 | 7.4
Cc1nc(N)nc(COc2ccccc2)n1 | 8.4* | -1.0 | 3.8 | 0.6 | 7.3
O=C(CSc1cn[nH]n1)Nc1nc2ccccc2s1 | 1.1 | 0.2 | 6.0* | 0.5 | 5.3
Cc1ccc2nc(-c3cccc(Br)c3)c(Cc3ccccc3)n2c1 | / | 1.9* | 8.1* | 4.2* | 8.8
O=C(CCCCC(=O)Nc1c(I)cc(I)c(C(=O)O)c1I)Nc1c(I)cc(I)c(C(=O)O)c1I | -0.7 | 1.9* | 0.4 | 0.3 | -1.7
O=c1[nH][nH]cc1C=Nc1ccc(Cl)cc1Cl | 0.6 | 1.6* | 0.3 | -0.4 | -1.0
Cc1ccc2nc(-c3ccc(NC(=O)CSc4nnc(-c5ccccc5)n4Cc4ccco4)cc3)sc2c1 | / | -0.9 | 0.6 | 1.8 | 11.7*
CCC(=O)N1CCC1(C)C(=O)Nc1cc(-c2ccccc2)nn1C (stereo not given) | / | -0.8 | -0.7 | 3.2 | 10.5*
COc1ccc(-c2nc(CN3CCN(Cc4cccc(F)c4)CC3)c(C)o2)cc1 | 0.1 | -1.1 | 1.5 | 0.4 | 1.0
